In PubChem BioAssay AID1851 (National Center for Advancing Translational Sciences (NCATS), 2009):
The campaign covered roughly 16,000 compounds. About 4,000 (25%) were called active. About 26% were inconclusive and are not listed. The list is a sample of the results. Values without a mark were called inactive. Calls come from the whole dose curve; as a rule, active = well fitted curve in the direction sought with a large enough effect; inconclusive = small, poorly fitted or top-dose-only effect, or effect the other way; inactive = no such curve, though single readings can be large or run the other way.

Biological target: Cytochrome P450 2C9 (Homo sapiens) (UniProt P11712)
Assay: Cytochrome panel assay with activity outcomes
Conditions: recombinant CYP, pro-luciferin dealkylation, luminescence, p450-cyp2c9; series mostly up to 57.1 µM; activity, negative = inhibition: at the top concentration
% is set by controls: 0 for no effect and ±100 for the full control effect.

Chain of Cytochrome P450 2C9 (Homo sapiens) (P11712 whole entry, looked up): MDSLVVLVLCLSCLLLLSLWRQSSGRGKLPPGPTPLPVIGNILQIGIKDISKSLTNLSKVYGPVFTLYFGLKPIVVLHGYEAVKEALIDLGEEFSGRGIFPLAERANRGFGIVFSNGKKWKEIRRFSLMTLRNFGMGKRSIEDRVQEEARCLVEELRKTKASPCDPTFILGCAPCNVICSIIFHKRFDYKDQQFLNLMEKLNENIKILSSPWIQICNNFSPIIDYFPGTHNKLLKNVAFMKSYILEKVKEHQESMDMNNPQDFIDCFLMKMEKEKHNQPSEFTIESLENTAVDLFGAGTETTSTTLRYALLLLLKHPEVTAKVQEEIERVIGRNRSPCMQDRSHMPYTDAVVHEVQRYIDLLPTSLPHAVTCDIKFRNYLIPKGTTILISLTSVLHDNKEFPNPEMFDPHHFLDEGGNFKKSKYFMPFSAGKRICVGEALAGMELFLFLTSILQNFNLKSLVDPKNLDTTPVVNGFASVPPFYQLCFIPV

Row | Compound | activity, negative = inhibition | AC50
1 | COCC(=O)N1CCC2(CCN(Cc3ccncc3)CC2)CC1 | – | 0.398 µM (active)
2 | CO[C@H]1COC(=O)[C@H](Cc2ccccc2)NC(=O)C/C=C\[C@@H](C)[C@H](OC)COC(=O)C/C=C\[C@@H]1C | 2.05% [at 11.4 µM] | –
3 | CN(C)Cc1ccccc1-c1nc(N(C)Cc2ccco2)c2ccccc2n1 | 11.9% [at 2.29 µM] | –
4 | CC(C)CCNC1=NCCCCC1 | 3.84% | –
5 | Cc1sc(NC(=O)C(C)C)c(C(=O)Nc2ccccc2)c1C | – | 12.6 µM (active)
6 | Cc1ccc(NC(=O)C(=O)NCc2ccc(/C=C(/C#N)C(=O)NCc3cccnc3)o2)cc1 | – | 0.631 µM (active)
7 | CCc1cc2c(nc1CC)CCN(CC/C(C)=N/O[C@@H]1O[C@H](COC(C)=O)[C@H](OC(C)=O)[C@H](OC(C)=O)[C@H]1OC(C)=O)C2 | 1.56% [at 11.4 µM] | –
8 | COc1cccc(OC)c1C(=O)Nc1cc(C)on1 | -22% | –
9 | Cc1noc(C)c1COc1ccc(C(=O)NCC2CCCO2)cc1 (stereo unspecified) | -19.7% | –
10 | Cc1ccc(Cn2nnc3c(=O)[nH]c(C4CCN(C(=O)Cc5cccs5)CC4)nc32)cc1 | – | 0.708 µM (active)
11 | Cc1cccc(C(=O)NNC(=O)C2CCCO2)c1 (stereo unspecified) | -2.49% | –
12 | O=C(Nc1ccc(Cl)cc1)c1cnc(-c2ccccc2)nc1-c1ccccc1 | – | 0.794 µM (active)
13 | CC(=O)NCCNc1nc(-c2ccc3c(c2)OCO3)nc2ccccc12 | 5.84% [at 2.29 µM] | –
14 | O=c1[nH]c2cc(Cl)ccc2c(O)c1-c1cccc(Oc2ccccc2)c1 | -21.6% | –
15 | CCOC(=O)C(NC(C)=O)C(OC(C)=O)c1cccc(N(CCO)CCO)c1 (stereo unspecified) | -15.8% | –
16 | CCOC(=O)c1[nH]c(COC(=O)CCOc2ccccc2OC)c(C(=O)OCC)c1C | – | 4.47 µM (active)
17 | CN1CCN(S(=O)(=O)c2cc([N+](=O)[O-])ccc2N2CCCCCC2)CC1 | – | inactive
18 | CN(C)C(=O)c1ccc(-c2cc(N(C)Cc3ccco3)ncn2)cc1 | 0.869% [at 2.29 µM] | –
19 | CC(=O)[C@@]1(O)Cc2c(O)c3c(c(O)c2[C@H](O[C@H]2C[C@H](N)[C@H](O)[C@H](C)O2)C1)C(=O)c1ccccc1C3=O | -4.2% | –
20 | Cc1ccc(NC(=S)NC(=O)c2c(-c3ccccc3Cl)noc2C)cc1 | – | 1.41 µM (active)
21 | CCCCNc1nc(SC)nc2nc[nH]c12 | -18.3% [at 11.4 µM] | –
22 | CCOc1cccc(CNCCNC(=O)c2nonc2N)c1 | -17% | –
23 | CC(C)NC(=O)N1CCC2(CC1)CCN(C(=O)c1ccco1)CC2 | 5.65% | –

Row | Compound | activity, negative = inhibition | AC50
24 | CCCCOc1ccc(OC(=O)c2cccnc2)cc1 | – | 14.1 µM (active)
25 | COc1ccc(C(=O)N2CCC3(CCCN(C(=O)Nc4cccc(F)c4)C3)CC2)cc1 | -11.2% | –
26 | CO[C@H]1C[C@@H]2C[C@H](O)C[C@@H](CC(=O)O[C@@H](/C=C\CC(C)C)C[C@@H]3CC[C@H](C)[C@@H](C1)O3)O2 | 1.57% [at 11.4 µM] | –
27 | C[C@@]12CCC(=O)C=C1CC[C@@H]1[C@@H]2[C@H](O)C[C@]2(C)[C@@H]1CC[C@]2(O)C(=O)COC(=O)CCC(=O)O | -12.8% | –
28 | NS(=O)(=O)c1ccc(N=Nc2cc3ccccc3c(C(=O)O)c2O)cc1 | -1.93% [at 11.4 µM] | –
29 | NCCCCN | 14.3% | –
30 | CCNc1ncc2nc(-c3ccc(OC)cc3)c(=O)n(Cc3cccc(OC)c3)c2n1 | -9.5% | –
31 | Cc1noc(C)c1-c1nc(NCc2cccs2)c2ccccc2n1 | -11.4% [at 2.29 µM] | –
32 | O=C(c1ccccc1)c1ccc(OCC(O)CN2CCN(Cc3ccccc3)CC2)cc1 (stereo unspecified) | – | 12.6 µM (active)
33 | CC(=O)OC[C@@H]1O[C@H](C/C=N\O[C@@H](C)CN2CCCc3nc(C)c(C)cc32)C=C[C@@H]1OC(C)=O | -0.762% [at 11.4 µM] | –
34 | Oc1oc(-c2ccccc2)nc1C=Nc1ccccc1 | – | 8.91 µM (active)
35 | CCC/C=C(\CCC)C(NC(=O)c1ccc(-c2ccccc2)cc1)c1ccc(C(=O)OC)cc1 (stereo unspecified) | -13.2% | –
36 | O=C1NC(c2cccc([N+](=O)[O-])c2)=CCN1c1ccccc1O | – | 1 µM (active)
37 | CN1CCN(c2nc3c(c(=O)n(C)c(=O)n3C)n2C)CC1 | 0.789% [at 11.4 µM] | –
38 | c1cncc(-c2cncnc2NC2CCNCC2)c1 | 17.3% [at 2.29 µM] | –
39 | Cc1ccc(/C(O)=C2/C(=O)C(=O)N(CCCn3ccnc3)C2c2ccccn2)cc1 (stereo unspecified) | – | 4.47 µM (active)
40 | COc1ccc(/C=C/C(=O)Nc2ccccc2C(=O)N2CCCC2)cc1 | – | 15.8 µM (active)
41 | CCC(C(=O)Nc1cccc(C(F)(F)F)c1)c1ccccc1 (stereo unspecified) | – | 2.82 µM (active)
42 | CCC(=O)NC(NCC1CCCO1)C(Cl)(Cl)Cl (stereo unspecified) | -27.2% | –
43 | O=C1C=C[C@@H](O)[C@H]2[C@@H]3C(=O)N(c4cccc(Oc5ccccc5)c4)C(=O)[C@@H]3CC[C@H]12 | -24.8% [at 11.4 µM] | –
44 | CCOC(=O)c1sc2nc3c(cc2c1N)COC(C)(CC)C3 (stereo unspecified) | – | 10 µM (active)
45 | Cc1nc(Cl)c(C#N)cc1-c1ccccc1 | – | 10 µM (active)
46 | CO[C@H]1COC(=O)CCC[C@@H](C)[C@H](OC)COC(=O)[C@H]2CCCN2C(=O)C/C=C\[C@@H]1C | 5.44% [at 11.4 µM] | –
